The record followed here is PubChem BioAssay.

Test [1] deals with Wnt5a (protein binding on small-molecule microarray). The test can be described thus: small molecules binding Wnt5a protein – biophysical, small-molecule microarray, 635/667 nm fluorescence, primary screen (AID 1142).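 Also: fluorescence read at 667 nm with signal to noise per printed feature.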 The note with it: 635 nm fluorescence, higher = more signal.
The nature of test [2]: ATP-based viability of Huh7 replicon cells – cell-based, CellTiter-Glo luminescence, basal, 48 h, cytotoxicity control for HCV replication inhibitor project, primary screen (AID 1143).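 Also: Huh7 hepatoma cells carrying a hepatitis C replication reporter with no stimulus; test concentration not given here.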 Conditions: higher = more signal, called active from +8 up or from −8 down. Background: In antiviral work, replicon cells carry a viral genome segment that copies itself.
The nature of test [3]: Pseudomonas biofilm growth suppression – PAO1 strain, BacTiter-Glo luminescence, LB-PBS, primary screen (AID 1144). Conditions: P. aeruginosa PAO1 biofilm, 12 h, higher = more signal.
Test [4] is described as follows: basal CRE-LacZ reporter activity in PC12 – cell-based, unstimulated, primary screen (AID 1145). Conditions: no forskolin, luminescence, 4.5 h, higher = more signal, called active from +8 up or from −8 down.
A short description of test [5]: forskolin-driven CRE-LacZ activity in PC12 – cell-based, CRE-LacZ reporter, forskolin-stimulated, primary screen (AID 1146).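 Also: PC12 cells with 6xCRE LacZ reporter stimulated by forskolin 10 µM; beta-galactosidase reporter signal reflecting CREB driven transcription.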 Conditions: luminescence, 4.5 h, higher = more signal, called active from +8 up or from −8 down.
Test [6] addresses Streptavidin (Streptomyces avidinii) (UniProt P22629). Put plainly: compounds binding control protein streptavidin – biophysical, small-molecule microarray, 635/667 nm fluorescence, artefact control for SMM compound annotation, primary screen (AID 1147).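 Also: signal reflects streptavidin binding to arrayed compounds as a control protein.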 The note with it: higher = more signal.
A short description of test [7]: probe aInhba binding on compound microarray – biochemical, small-molecule microarray, 635/667 nm fluorescence, primary screen (AID 1148).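 Also: score merges 667nm spot fluorescence with signal-to-noise for antibody binding to printed compounds.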 Conditions: higher = more signal.
For test [8], the target named is Torsin-1A (Homo sapiens) (UniProt O14656). Put plainly: TOR1A wild-type binding on microarray – cell lysate, small-molecule microarray, lysate, 635/667 nm, primary screen (AID 1149). The note with it: COS7 hTOR1A-WT lysate, 635 nm fluorescence, higher = more signal.
Sequence of Torsin-1A (Homo sapiens) (O14656 whole entry, looked up): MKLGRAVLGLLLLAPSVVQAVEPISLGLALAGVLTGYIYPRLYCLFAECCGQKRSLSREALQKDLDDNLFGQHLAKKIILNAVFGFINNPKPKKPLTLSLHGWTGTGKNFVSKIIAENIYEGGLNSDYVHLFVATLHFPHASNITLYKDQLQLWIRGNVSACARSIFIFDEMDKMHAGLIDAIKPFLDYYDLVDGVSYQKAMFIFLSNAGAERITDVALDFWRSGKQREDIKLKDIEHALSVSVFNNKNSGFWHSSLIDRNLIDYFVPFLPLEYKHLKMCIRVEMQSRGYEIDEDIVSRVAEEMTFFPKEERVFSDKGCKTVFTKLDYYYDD
Test [9] has the same target. Put plainly: torsin A mutant lysate binding on microarrays – cell lysate, small-molecule microarray, COS7 lysate, 635/667 nm fluorescence, primary screen (AID 1150).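 Also: score pools 667 nm emission and signal to noise measuring lysate protein binding.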 The note with it: COS7 hTOR1A mutant lysate, 635 nm fluorescence, higher = more signal.
In test [10] the test system is Sonic hedgehog protein (Shh). The test can be described thus: Sonic hedgehog microarray binding compounds – biochemical, small-molecule microarray, 635/667 nm fluorescence, primary screen (AID 1151).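 Also: Shh protein binding to compounds spotted on small-molecule microarray slides; score combines spot fluorescence intensity with signal-to-noise across triplicate slides.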 The note with it: 635 nm fluorescence, higher = more signal.

Structures are written as SMILES. Active and inactive are the calls of the source. Unless noted, no rule for the calls is given here.

Sequence of Streptavidin (Streptomyces avidinii) (P22629 whole entry, looked up): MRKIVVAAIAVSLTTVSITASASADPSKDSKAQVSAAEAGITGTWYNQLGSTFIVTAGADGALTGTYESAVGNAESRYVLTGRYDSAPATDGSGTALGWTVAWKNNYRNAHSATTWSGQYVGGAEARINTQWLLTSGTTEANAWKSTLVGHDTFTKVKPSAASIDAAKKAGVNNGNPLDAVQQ

For `C=CCOC(=O)[C@@H]1[C@H]2C(=O)O[C@H](c3ccccc3)[C@H](c3ccccc3)N2[C@H](c2ccc(OCCOC(=O)[C@H]3C[C@H]4C(=O)NCC(=O)N4[C@H]3c3cccc(OCCO)c3)cc2)[C@@]12C(=O)Nc1ccc(I)cc12`, the composite z-score in [1] worked out at 0.569; in [6], 0.808; in test [7], 0.0228; in the test with Torsin-1A (Homo sapiens) [8], 0.724; in the test with Torsin-1A (Homo sapiens) [9], 0.702; in [10], 1.88. Besides, the z-score in [2] is -0.357 (inactive); in test [3], -0.71 (inactive); in [4], -0.264 (inactive); in test [5], -0.0891 (inactive).
Consider `CC=CC(O)C1C=CC2C(=O)NC(=O)C2N1Nc1ccc(Cl)cc1Cl` (stereo not given), for which the composite z-score was -0.242 in test [1]; 0.0171 in test [6]; -0.176 in test [7]; 0.34 with Torsin-1A (Homo sapiens) [8]; 0.0964 with Torsin-1A (Homo sapiens) [9]; 0.443 in test [10]. Besides, the z-score in [2] is 0.323 (inactive); in [3] it was 0.101 (inactive); in test [4], -0.133 (inactive); in [5] it was 0.467 (inactive).
Turning to `COc1ccc(C(=O)Nc2ccc3c(c2)[C@@]2(O[C@H](CCO)[C@@H]([Si](C)(C)c4ccc(OC)cc4)[C@@H]2C)C(=O)N3Cc2ccccc2)cc1`, the composite z-score in test [1] was 0.0753; in test [6] it was 0.0576; in test [7] it was 0.288; with Torsin-1A (Homo sapiens) [8] it was -0.193; with Torsin-1A (Homo sapiens) [9], 0.46; in test [10] it was 1.93. Besides, the z-score in test [2] is -8.09 (active); in test [3] it was -0.0986 (inactive); in test [4], 5.6 (inactive); in test [5], -0.352 (inactive).
For the compound `Cc1ccc(S[C@]2(C(=O)NC(C)C)CC(=O)N(C3CCCCC3)[C@@H]2c2ccc(CO)cc2I)cc1`, the composite z-score was 0.0335 in test [1]; 1.46 in [6]; -0.0589 in test [7]; 1.21 with Torsin-1A (Homo sapiens) [8]; 2.76 with Torsin-1A (Homo sapiens) [9]; 1.95 in test [10]. Further, the z-score in [2] was -3.94 (inactive); in [3], -1.17 (inactive); in test [4], -0.608 (inactive); in [5] it was 0.74 (inactive).
Take `COc1ccc(NN2C(C(O)c3ccc(I)cc3)C=CC3C(=O)N(C4CCCCC4)C(=O)C32)cc1` (stereo not given): the composite z-score in test [1] was found to be 0.404; in test [6] it was 1.34; in [7] it was 0.253; with Torsin-1A (Homo sapiens) [8], 0.237; with Torsin-1A (Homo sapiens) [9], 0.51; in [10], 1.3. Further, the z-score is -1.7 (inactive) in test [2], -2.03 (inactive) in test [3], 0.435 (inactive) in test [4] and -0.469 (inactive) in [5].
For the compound `CC(C)OC(=O)CC(=O)CC(O)c1cccc([N+](=O)[O-])c1` (stereo not given), the composite z-score in [1] is 0.457; in test [6], 1.14; in [7], -0.0221; with Torsin-1A (Homo sapiens) [8], -0.324; with Torsin-1A (Homo sapiens) [9], 2.75; in [10] it was -0.352. For the same compound, the z-score in [2] was -3.92 (inactive); in [3], -2.34 (inactive); in test [4], -0.676 (inactive); in test [5], -0.185 (inactive).
Turning to `COC(=O)[C@@]1(Cc2ccccc2)[C@H]2c3cc(C(=O)N4CCCC4)n(Cc4ccc(OC)c(OC)c4)c3C[C@H]2CN1C(=O)c1ccccc1`, the composite z-score in test [1] is 0.56; in [6], 0.782; in [7], 0.715; with Torsin-1A (Homo sapiens) [8] it was 0.279; with Torsin-1A (Homo sapiens) [9], 1.18; in test [10], -0.121. The z-score was -1.99 (inactive) in [2], 0.388 (inactive) in [3], 0.39 (inactive) in test [4] and 0.208 (inactive) in [5].
As to `O=C(NCC(O)CO)C1N=C(c2ccc(OCCCO)cc2)N(c2ccccc2)O1` (stereo not given), the composite z-score in test [1] was 0.41; in test [6] it was -0.214; in test [7], -0.0468; with Torsin-1A (Homo sapiens) [8], 0.975; with Torsin-1A (Homo sapiens) [9], 0.682; in [10] it was 1.27. In addition, the z-score was -1.12 (inactive) in test [2], 2.56 (inactive) in test [3], 0.456 (inactive) in test [4] and -0.442 (inactive) in [5].
As to `CC1CC/C=C\[C@H]2OC34C=CCN(Cn5nnc6ccccc65)C(=O)[C@H]3N(CCCCCCO)C(=O)[C@@H]4C2C(=O)O1` (stereo not given in full), the composite z-score in test [1] is -0.755; in [6], -0.399; in test [7], -0.12; with Torsin-1A (Homo sapiens) [8] it was -1.51; in the test with Torsin-1A (Homo sapiens) [9] it was -1.11; in test [10] it was -0.415. In addition, the z-score in [2] was 0.835 (inactive); in test [3] it was -1.18 (inactive); in test [4], -0.0859 (inactive); in [5] it was 0.19 (inactive).
As to `O=C1NC(=O)C2C1C=CC(C(O)c1ccc([N+](=O)[O-])cc1)N2Nc1ccccn1` (stereo not given), the composite z-score in test [1] is -0.0851; in test [6], -0.115; in test [7], -0.0059; in the test with Torsin-1A (Homo sapiens) [8], 0.419; in the test with Torsin-1A (Homo sapiens) [9], -0.306; in test [10], -0.371. Further, the z-score was 1.06 (inactive) in test [2], -0.295 (inactive) in [3], -0.133 (inactive) in test [4] and -0.728 (inactive) in [5].
Regarding `COCCOC(=O)N1C(=O)[C@@]2(c3cc(C#CCNC(N)=O)ccc31)[C@H](C(=O)Nc1nc3ccccc3s1)[C@H]1C(=O)O[C@H](c3ccccc3)[C@H](c3ccccc3)N1[C@@H]2c1ccccc1OCCO`, the composite z-score worked out at 0.553 in test [1]; 0.158 in [6]; 0.152 in test [7]; 0.508 with Torsin-1A (Homo sapiens) [8]; 0.0351 with Torsin-1A (Homo sapiens) [9]; 1.82 in [10]. The z-score in test [2] is -2.11 (inactive); in [3] it was -0.264 (inactive); in test [4], -0.465 (inactive); in [5], -0.154 (inactive).
For `COC(=O)[C@]1(Cc2ccccc2)N=C(c2ccc(OCCCO)cc2)O[C@@H]1c1ccccc1CN=[N+]=[N-]`, the composite z-score is 0.239 in test [1]; -0.304 in [6]; 0.233 in [7]; -0.133 with Torsin-1A (Homo sapiens) [8]; 0.104 with Torsin-1A (Homo sapiens) [9]; 0.895 in test [10]. Besides, the z-score was -5.39 (inactive) in [2], -1.19 (inactive) in test [3], 2.31 (inactive) in test [4] and -1.5 (inactive) in test [5].
Consider `CCOC(=O)C1=CCC(c2cc3ccccc3[nH]2)N(CCN2CC(C(=O)OCC)=CCC2c2cc3ccccc3[nH]2)C1` (stereo not given), for which the composite z-score in test [1] came to 0.125; in test [6], 0.428; in [7], 0.162; in the test with Torsin-1A (Homo sapiens) [8] it was 0.0418; with Torsin-1A (Homo sapiens) [9], 0.104; in test [10] it was 0.54. The z-score in [2] is -1.74 (inactive); in test [3] it was -1.85 (inactive); in [4], -0.275 (inactive); in [5], -0.684 (inactive).
Consider `C=C(CCCC)/C(=C/C[C@@H](OC(C)=O)c1ccc(CO)o1)c1cnc2ccccc2c1`, for which the composite z-score came to 0.401 in test [1]; 0.843 in [6]; 0.0536 in test [7]; 1.18 in the test with Torsin-1A (Homo sapiens) [8]; 1.13 with Torsin-1A (Homo sapiens) [9]; 1.39 in [10]. Moreover, the z-score was -0.257 (inactive) in [2], -0.134 (inactive) in test [3], 2.76 (inactive) in [4] and 0.128 (inactive) in [5].
Regarding `O=C1C2C=CC(C(O)C3CCCCC3)N(n3cnnc3)C2C(=O)N1Cc1ccccc1` (stereo not given), the composite z-score in test [1] worked out at 0.364; in test [6] it was 0.203; in [7], 0.229; with Torsin-1A (Homo sapiens) [8], 0.187; with Torsin-1A (Homo sapiens) [9] it was 0.64; in [10], 1.65. Besides, the z-score in test [2] was -4.7 (inactive); in test [3] it was -1.2 (inactive); in test [4], -0.135 (inactive); in test [5], -0.233 (inactive).
